# PubChem BioAssay (NCI)
# Where “and” joins values, the source holds several entries; their conditions need not be identical. Identical values can stand only once. The panel holds about 83,000 compounds, 20% with a hit somewhere; the sample as a whole holds those more often.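 Cell lines were cultured in 96-well plates, exposed to a single compound concentration, and assessed for percent growth 48 hours later.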 Unmarked numbers belong to inactive results. Calls of active or inactive are those of the source. The calls were made as follows: active = growth percent below 10; inactive = the rest.
# Key:
# Assay in all cases: NCI-60 one-dose screen, 48 h (100 = growth as untreated, 0 = no growth, -100 = all killed)
# [1] = system: UACC-62 melanoma; conditions: 10 µM unless noted
# [2] = system: DU-145 prostate; conditions: 10 µM unless noted
# [3] = system: K-562 leukemia; conditions: 10 µM unless noted
# [4] = system: MDA-MB-231 breast; conditions: 10 µM unless noted
# [5] = system: RXF 393 renal; conditions: 10 µM unless noted
# [6] = system: SF-268 CNS; conditions: 10 µM unless noted
# [7] = system: SF-539 CNS; conditions: 10 µM unless noted
# [8] = system: UACC-257 melanoma; conditions: 10 µM unless noted
# [9] = system: M14 melanoma; conditions: 10 µM unless noted
# [10] = system: HCT-15 colon; conditions: 10 µM unless noted
# [11] = system: HT29 colon; conditions: 10 µM unless noted
# [12] = system: SNB-75 CNS; conditions: 10 µM unless noted
# [13] = system: SNB-19 CNS; conditions: 10 µM unless noted
# [14] = system: U251 CNS; conditions: 10 µM unless noted
# [15] = system: PC-3 prostate; conditions: 10 µM unless noted
# [16] = system: SK-MEL-5 melanoma; conditions: 10 µM unless noted
# [17] = system: LOX IMVI melanoma; conditions: 10 µM
# [18] = system: SK-MEL-28 melanoma; conditions: 10 µM unless noted
# [19] = system: MALME-3M melanoma; conditions: 10 µM unless noted
# [20] = system: SF-295 CNS; conditions: 10 µM unless noted
Structure (SMILES),growth [1],growth [2] [%],growth [3],growth [4],growth [5],growth [6],growth [7],growth [8],growth [9],growth [10],growth [11],growth [12],growth [13],growth [14],growth [15],growth [16],growth [17],growth [18],growth [19],growth [20]
C=C1C(=O)OC2CC3(C)CCCC(C)C3=CC12 (stereo unspecified),-100% [100 µM] (active) and -93.9% [100 µM] (active),,,,,,,,,,,,,,,,,,,
COc1ccc2c(c1)C(N)=C(c1ccccc1)C2=O,80.5% [100 µM] and 28.2% [100 µM],,,,,,,,,,,,,,,,,,,
OCCOSCCO,114%,122,102%,121%,100%,119%,100%,102%,100%,89%,106%,99.3%,110%,101%,113%,101%,103%,108%,,
CCc1oc2ccccc2c1C(=O)c1cc(Br)c(O)c(Br)c1,38.9%,,,58.9%,51.6%,75.4%,65.5%,66.2%,49.7%,62.5%,89.3%,53.7%,78.4%,,65.5%,46.1%,62.3%,63.9%,94.8%,52.8%
Cc1cc(C)c([I+]c2c(C)cc(C)cc2C)c(C)c1,-92.6% (active),14.8,,-55.1% (active),-36.7% (active),-66.9% (active),-74.7% (active),-49.6% (active),-77.6% (active),25.7%,-10.5% (active),-60% (active),-78.3% (active),-88.7% (active),-16.7% (active),-96.8% (active),-89.2% (active),-61.4% (active),-51.6% (active),-33.7% (active)
COc1ccc(NC(=O)/C(=C/N2C(=O)/C(=C/c3ccc(OC)c(OC)c3)NC2=S)C(C)=O)cc1,53.9%,96.4,,73%,85.6%,78.3%,85.1%,60%,53.8%,80.1%,92.8%,38.1%,73%,57.3%,62.4%,68.9%,58.9%,77.2%,,93.9%
O=C(c1ccc(O)c(Br)c1)c1ccc(O)c(Br)c1,97.1%,87,,101%,107%,90.6%,90.1%,110%,,104%,114%,94.9%,94.3%,109%,101%,99.4%,108%,110%,106%,118%
On1c(-c2ccccc2)nc2ccccc2c1=S,-68.5% [100 µM] (active) and -97.5% [100 µM] (active),,,,,,,,,,,,,,,,,,,
CCCCCCCCCCCCSC(=N)N,107%,42.8,-40.8% (active),-30.1% (active),21.5%,67.8%,74.9%,14%,-5.2% (active),-21.4% (active),-64.4% (active),8.5% (active),69%,-10.1% (active),33%,38.5%,-70.8% (active),52.7%,,
